This is an account of results in PubChem BioAssay (NCATS).

Inconclusive results are not listed. A call without a number means that no potency is given here. Activity calls are given as the source filed them. The call rests on the fitted dose curve; in most records, active means well fitted cell-killing curve with a large enough effect; inconclusive means small, poorly fitted or top-dose-only effect; inactive means flat fitted curve, though single readings scatter.
Potency means the concentration at half of the fitted maximal effect.

The test can be described thus: Cell Viability - LYMP2-006 (AID 978). Further: nearly all actives have a fitted effect of over 60% in size. To be noted: LYMP2-006 lymphoblastoid cell viability, qHTS; series mostly up to 92.2 µM. The text has this: NIH Chemical Genomics Center [NCGC]
NIH Molecular Libraries Screening Centers Network [MLSCN]
National Institutes of Environmental Health Sciences [NIEHS]
National Toxicology Program [NTP]
We have developed a 1536-well cell-based assay for quantitative high throughput screening (qHTS) against a number of cell lines to determine in vitro cytotoxicity of small molecules. This particular assay uses a human lymphoblastoid cell line (LYMP2-006) purchased from Coriell Institute for Medical Research.
NCGC Assay Protocol Summary:
The CellTiter-Glo luminescent cell viability assay (Promega) is a homogeneous method to measure the number of viable cells in culture. The end point readout of this assay is based on quantitation of intracellular ATP, an indicator of metabolic activity, using the luciferase reaction. Luciferase catalyzes the oxidation of beetle Luciferin to oxyluciferin and light in the presence of ATP. The luminescent signal is proportional to amount of ATP present.
Using the CellTiter-Glo luminescent cell viability assay, the amount of cellular ATP was measured in the lymphoblastoid cell line with complete culture medium following compound treatment for 24 hours. The assay was performed in opaque white Kalypsys 1536-well plates. In the screen, tetraoctylammonium bromide was used as positive control. Library compounds were measured for their ability to cause acute toxicity in the cell line, as reflected by a decrease in intracellular ATP levels, in a concentration-dependent manner. […] AC50 values were determined from concentration-response data modeled with the standard Hill equation.
qHTS protocol for CellTiter Glo lymphoblastoid cellular assay
[Step] [Parameter] [Value] [Description]
1. Reagent; 5 uL; 2500 lymphoblastoid cells/well
2. Time; 5 hr; 37 C incubation
4. Controls; 23 nL; Tetraoctylammonium bromide 6.4pM to 92 uM
5. Time; 24 hr; 37 C incubation
6. Reagent; 5 uL; CellTiter Glo reagent
7. Time; 30 min; Room Temperature
8. Detection; Luminescence; Viewlux plate reader
Keywords: cell viability, cytotoxicity, lymphoblastoid cell line, luminescence, NTPHTS, NTPHTS_NCGC, NIEHS, DSSTox, MLSMR, MLSCN, NIH Roadmap, qHTS, NCGC
Regarding `C=CCc1cc(OC)c2c(c1)OCO2`, the Potency entry was “inactive”.
In the case of `COc1cc(-c2ccc(N)c(OC)c2)ccc1N`, the Potency result is “inactive”.
Turning to `CC1CC(=O)O1` (stereo not given), the Potency entry is “inactive”.
On to `N#C/C=C/C#N`, for which the Potency is 25.1 µM (active).
Take `C=CC(=O)OCC(C)C`: the Potency result is “inactive”.
For the molecule `S=C1NCCN1`, the Potency result is “inactive”.
In the case of `FC(Cl)(Cl)Cl`, the Potency entry is “inactive”.
In the case of `Nc1ncc([N+](=O)[O-])s1`, the Potency result was “inactive”.
For `C1CC2OC2CC1C1CO1` (stereo not given), the Potency result is “inactive”.
Turning to `C=COC(C)=O`, the Potency result was “inactive”.
For `c1ccc(C2CO2)cc1` (stereo not given), the Potency result is “inactive”.
On to `Cc1ccc(OP(=O)(Oc2ccc(C)cc2)Oc2ccc(C)cc2)cc1`, for which the Potency entry was “inactive”.
Consider `Clc1ccc(C(c2ccccc2Cl)C(Cl)(Cl)Cl)cc1` (stereo not given), for which the Potency entry is “inactive”.
In the case of `Clc1ccc(C(Cl)(Cl)Cl)cc1Cl`, the Potency entry is “inactive”.
For the molecule `O=C(O)C(Cl)Br` (stereo not given), the Potency entry is “inactive”.
Take `Nc1cc(Cl)ccc1Cl`: the Potency entry is “inactive”.
For `COc1c(C(C)(C)C)cc([N+](=O)[O-])c(C)c1[N+](=O)[O-]`, the Potency entry is “inactive”.
In the case of `C=C(Cl)CCl` it was “inactive”; in that of `Cl/C=C\Cl`, “inactive”.
On to `N#CCCCCC#N`, for which the Potency entry was “inactive”.
Consider `CCSC(=O)N1CCCCCC1`, for which the Potency entry was “inactive”.
As for `O=C(Cl)c1ccccc1F`, the Potency result is “inactive”.
Consider `ClC(Cl)c1ccccc1`, for which the Potency entry is “inactive”.
In the case of `Nc1cc(Cl)cc(C(=O)O)c1Cl`, the Potency entry is “inactive”.
As for `ClCCCCl`, the Potency result was “inactive”.
Then `OCC(Cl)CCl` (stereo not given), with “inactive”; and `O=[N+]([O-])c1ccccc1-c1ccccc1`, with “inactive”; and `ClC(Cl)Br`, with “inactive”.
In the case of `CCCCNC(=O)n1c(NC(=O)OC)nc2ccccc21`, the Potency result was “inactive”.
Consider `C=C(C)CCl`, for which the Potency entry was “inactive”.
In the case of `CCOC(=O)CBr` it was “inactive”.
`C(CCOCC1CO1)COCC1CO1` (stereo not given): the Potency entry is “inactive”.
In the case of `ClCC(Cl)Cl` it was “inactive”; in that of `CCBr`, “inactive”; in that of `OCCOCCO`, “inactive”.
Then `Oc1cc(Cl)cc(Cl)c1`, with “inactive”.
As for `Nc1ccccc1-c1ccccc1`, the Potency entry is “inactive”.
Turning to `CC(C)CON=O`, the Potency result is “inactive”.
Then `Clc1cccc2ccccc12`, with “inactive”; and `BrCC(Br)C1CCC(Br)C(Br)C1` (stereo not given), with “inactive”.
